Giardia kill: Small Molecules that selectively kill Giardia lamblia: qHTS. Giardia lamblia trophozoite viability. activity change, % at 7.66 µM, hits read low. 340,000 compounds, 0.15% hits. AID 540267, 2011; in the data active means activity change below about -80%; inconclusive means between about -30% and that limit;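 further: parasites exposed to compound for two days anaerobically before the ATP read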
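Killing of trophozoites was scored by loss of ATP luminescence after a 48 hrs anaerobic exposure to compounds at 37 deg C, using 100 cells per well.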
KB-3-1 tox: qHTS assay for MDR1-selective chemotherapeutics: Primary screen using the parental adenocarcinoma cell KB-3-1. 400,000 compounds, 1.4% hits. KB-3-1 viability, CellTiter-Glo ATP luminescence, 72 h. Potency, µM (titrated, usually from 46.1 µM), hits mostly cytotoxic. AID 1347075, 2019; further: nearly all actives have a fitted effect of over 60% in size
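Screening of KB-3-1 cells (DMEM, 10% FBS, phenol-red free) ran from lowest to highest compound concentration; after 72 h at 37 °C viability was read luminescently and curves fitted.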
SW480 rereplic: A quantitative high throughput screen for small molecules that induce DNA re-replication in SW480 colon adenocarcinoma cells; SW480 DNA re-replication, Hoechst DNA content imaging, 48 h; Potency, µM (highest dose often 46.1 µM), hits mostly activators; 340,000 compounds, 1.8% hits; further: nearly all actives have a fitted effect of over 55% in size
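Readout is total intensity of Hoechst-stained nuclei, excited at 405 nm and collected at 500-530 nm. Compound treatment lasted 48 hr at 37 C in 5% CO2 before staining.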
KB-V1 cytotox: qHTS assay for MDR1-selective chemotherapeutics: Primary screen using the drug-selected MDR subline cells KB-V1. Potency, µM (doses to about 46.1 µM), hits mostly cytotoxic. 400,000 compounds, 3.4% hits. KB-V1 MDR cells viability, CellTiter-Glo, 72 h; further: nearly all actives have a fitted effect of over 60% in size
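Cells of the MDR subline KB-V1 are plated, dosed with compound at multiple concentrations, and incubated 72 h at 37 degrees C; CellTiter-Glo is then added and luminescence read after 10 min.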
MCF10A rerep: A quantitative high throughput screen for small molecules that induce DNA re-replication in MCF 10a normal breast cells. MCF 10A DNA re-replication, Hoechst nuclear intensity, 48 h. Potency, µM (highest dose often 46.1 µM), most hits filed as activators. 350,000 compounds, 2.9% hits; further: nearly all actives have a fitted effect of over 50% in size
ASM inhibitor: Inhibitors of Secretory Acid Sphingomyelinase (S-ASM): qHTS | placental ASM, HMU-PC fluorogenic substrate, 60 min | Potency, µM (series often up to 57.5 µM), most hits filed as inhibitors | 340,000 compounds, 0.006% hits | AID 504937, 2011
Target sequence (P17405 47-631 limits assumed): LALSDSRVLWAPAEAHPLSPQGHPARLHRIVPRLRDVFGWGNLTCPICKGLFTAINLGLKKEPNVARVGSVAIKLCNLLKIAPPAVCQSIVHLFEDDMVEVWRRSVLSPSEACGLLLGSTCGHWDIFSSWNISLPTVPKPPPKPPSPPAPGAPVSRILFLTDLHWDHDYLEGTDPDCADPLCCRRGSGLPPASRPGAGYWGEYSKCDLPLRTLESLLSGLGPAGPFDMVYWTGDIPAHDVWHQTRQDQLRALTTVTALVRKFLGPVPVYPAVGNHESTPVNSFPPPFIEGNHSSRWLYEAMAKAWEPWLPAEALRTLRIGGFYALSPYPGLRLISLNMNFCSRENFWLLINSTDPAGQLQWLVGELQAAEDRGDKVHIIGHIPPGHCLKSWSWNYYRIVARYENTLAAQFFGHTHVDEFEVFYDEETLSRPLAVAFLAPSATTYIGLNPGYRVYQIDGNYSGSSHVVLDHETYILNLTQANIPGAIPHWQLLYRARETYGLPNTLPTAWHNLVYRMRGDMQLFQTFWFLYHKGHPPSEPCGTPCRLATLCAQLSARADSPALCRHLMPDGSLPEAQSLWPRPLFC
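Human placenta-derived ASM enzyme was preincubated with compound for 10 minutes at room temperature, then given fluorogenic substrate HMU-PC0 (9 uM final) for 60 minutes at 37 °C; a pH 10 stop preceded fluorescence reading at Ex 386/Em 447 nm.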
Numbers stand for hits; – = inactive; ? = inconclusive; · = no result given; ! = not active in a repeat; [ ] = dose if it differs, or a comment. Rows were chosen to be rich in hits. Some 6.9% of all compounds tested hit in one or more screens of this group. Unless noted, the call rests on the fitted dose curve; in most records, active means well fitted curve in the direction sought with a large enough effect; inconclusive means small, poorly fitted or top-dose-only effect, or another doubt; inactive means no such curve, though single readings can be large; an effect the other way counts as inactive or inconclusive.

SMILES | Giardia kill | KB-3-1 tox | SW480 rereplic | KB-V1 cytotox | MCF10A rerep | ASM inhibitor
O=C(COc1ccccc1)N1CCN(Cc2c[nH]c3ccccc23)CC1 | – | – | – | – | – | –
O=[N+]([O-])c1ccc(NCCCN2CCOCC2)c2ncccc12 | – | – | – | – | – | –
O=C1/C(=C/c2ccccc2)C[C@@]2(O)[C@H]3Cc4ccc(O)c5c4[C@@]2(CCN3CC2CC2)C1O5 (stereo not given in full) | – | ? | ? | 7.31µM | 4.61µM | –
Cc1cc(C(=O)OCC(=O)Nc2ccccc2F)c(C)n1C1CC1 | – | – | – | – | – | –
CCCOP(=O)(OCCC)C(Nc1ccc(C(C)C)cc1)c1ccc([N+](=O)[O-])cc1 (stereo not given) | – | ? | 21µM | 12µM | ? | –
Nc1nc(F)nc2c1ncn2[C@@H]1O[C@H](CO)[C@@H](O)[C@@H]1O | ? | 0.65µM | – | 0.65µM | – | –
CCCCCN1C(=O)c2cc(OC)ccc2[C@@]2(C(=O)OCC)Cc3cc(Cl)ccc3[C@@H]12 | · | 0.65µM | · | 1.6µM | · | ·
C[C@]12CCC(=O)C(O)=C1CC[C@@H]1[C@H]3CCC(=O)[C@@]3(C)CC[C@@H]12 | · | · | – | · | – | ·
O=c1[nH]c(=O)n(CCc2ccc(F)cc2)c(O)c1C=NCc1ccc2c(c1)OCO2 | – | – | – | – | ? | –
O=C1NC(=O)N(Cc2ccc(F)cc2)C(=O)/C1=C\C=C\c1ccco1 | ? | ? | 8.2µM | ? | 3.66µM | –
CCC(C)NC(=O)c1c(N)n(Cc2ccc3c(c2)OCO3)c2nc3ccccc3nc12 (stereo not given) | – | ? | ? | ? | ? | –
O=c1cc(C(F)(F)F)c2cc3c4c(c2o1)CCCN4CCC3 | – | – | ? | – | 10µM | –
Cc1c(NS(=O)(=O)c2ccccc2)ccc([N+](=O)[O-])c1Cl | – | ? | – | ? | 21µM | –
CC(C)c1ccc(N2C(=O)NC(=O)/C(=C/C=C/c3ccco3)C2=O)cc1 | – | 14.6µM | ? | ? | 6.51µM | –
COc1cc(C2c3cc4c(c(O)c3CC3COC(=O)C32)OCO4)cc(OC)c1O (stereo not given) | ? | 0.016µM | · | 0.18µM | · | ·
C[C@H]1O[C@@H](O[C@H]2[C@@H](O)C[C@H](O[C@H]3[C@@H](O)C[C@H](O[C@H]4CC[C@@]5(C)[C@H](CC[C@@H]6[C@@H]5CC[C@]5(C)[C@@H](C7=CC(=O)OC7)CC[C@]65O)C4)O[C@@H]3C)O[C@@H]2C)C[C@H](O)[C@@H]1O | – | ? | 0.206µM | 0.184µM | 0.0651µM | –
O=P(O)(O)C(Cl)(Cl)P(=O)(O)O | · | · | – | · | – | ·
O=C(CNC(=O)c1ccc(Br)cc1)Nc1ccc(Br)cc1C(=O)c1ccccc1 | ? | – | – | – | – | –
c1ccc2c(c1)[nH]c1cnccc12 | – | – | – | – | – | –
O=C(c1ccc(Cl)cc1)C1CCCN(Cc2ccc3ncccc3c2)C1 (stereo not given) | – | ? | – | 4.1µM | ? | –
CCCc1nnc(NC(=O)CCC(=O)N2CCN(CCOC(c3ccccc3)c3ccccc3)CC2)s1 | – | – | – | – | – | –
Cc1nn(-c2ccccc2)c2c1C(c1ccc3c(c1)OCO3)SCC(=O)N2 (stereo not given) | – | – | – | ? | 14.6µM | –
O=C(COc1cccc(Cl)c1)N1CCN(CCc2ccncc2)CC1 | · | – | · | – | · | ·
O=C(Cc1ccccc1)N1CCN(Cc2ccc(Cl)cc2)CC1 | – | – | – | – | – | –
Clc1ccc(Cl)cc1 | · | · | – | · | – | ·
SMILES | Giardia kill | KB-3-1 tox | SW480 rereplic | KB-V1 cytotox | MCF10A rerep | ASM inhibitor
CN(C(=O)CNC(=O)OCc1ccccc1)c1ccc(Br)cc1C(=O)c1ccccc1Cl | – | 2.3µM | 12µM | 3.7µM | 8.2µM | –
CCOC(=O)c1ccc(NC(c2ccc(N(C)C)cc2)P(=O)(OC(C)C)OC(C)C)cc1 (stereo not given) | – | – | ? | – | ? | –
COC(=O)C1=C(c2ccc(OCc3ccccc3)cc2)C[C@@H]2CC[C@H]1N2C(=O)NCc1ccccc1OC | · | 21µM | · | ? | · | ·
CCOC(=O)[C@]12Cc3cc4ccccc4cc3[C@H]1N(Cc1ccccc1)C(=O)c1ccccc12 | · | 5.2µM | · | ? | · | ·
CC(O)CNc1ccc([N+](=O)[O-])c2cccnc12 (stereo not given) | – | – | – | – | – | –
COc1ccc(-n2c(C)nc3cc(C(=O)N4CCC5(CC4)OCCO5)ccc32)cc1 | – | ? | ? | ? | ? | –
O=C(CCl)c1ccc(Oc2ccc(C(=O)CCl)cc2)cc1 | · | · | – | · | 27µM | ·
O=C1NC(=O)N(c2ccccc2)C(=O)/C1=C\C=C\c1ccccc1 | – | ? | 3.26µM | ? | 23.1µM | –
CC1OC(OC2C=C3CCC4C(CCC5(C)C(c6ccc(=O)oc6)CCC45O)C3(C)CC2)C(O)C(OC2OC(CO)C(O)C(O)C2O)C1O (stereo not given) | – | ? | ? | ? | – | –
Cc1ccc(N2C(=O)NC(=O)/C(=C/C=C/c3ccco3)C2=O)cc1 | – | ? | 16.4µM | 18.4µM | 9.2µM | –
O=C1C2CC=CCC2C(=O)N1SC(Cl)(Cl)Cl (stereo not given) | · | · | 6.7µM | · | 4.2µM | ·
CCOC(=O)[C@]12Cc3cc(OC)c(OC)cc3[C@H]1N(Cc1ccccc1)C(=O)c1ccccc12 | – | – | – | ? | – | –
COc1cccc(/C=C/c2nc3ccccc3c(=O)n2-c2ccc(Cl)cc2)c1OC | · | – | · | – | · | ·
NCC(=O)c1cccc([N+](=O)[O-])c1 | · | – | · | – | · | ·
C[C@@]12CCC(=O)C=C1C=C[C@H]1[C@H]3CC[C@](O)(CCC(=O)O)[C@]3(C)CC[C@@H]12 | · | · | – | · | – | ·
COC(=O)C1=C(c2cccc(OCc3ccccc3)c2)C[C@@H]2CC[C@H]1N2C(=O)NCc1ccc(F)cc1 | – | – | – | ? | – | –
COc1ccc(C2/C=C\CN(C(=O)Oc3ccc(C(F)(F)F)cc3)CC(=O)N2Cc2ccc(F)cc2)cc1 (stereo not given) | – | – | – | – | ? | –
Cc1ccc(-n2c(/C=C\c3ccc(F)c(F)c3)nc3ccccc3c2=O)c(C)c1 | · | 2.9µM | · | 4.1µM | · | ·
CCC12CN3CC(CC)(CN(C1)C3c1c(C)[nH]c(=O)[nH]c1=O)C2=O (stereo not given) | · | – | · | ? | · | ·
O=C(CNC(=O)OCc1ccccc1)Nc1ccc(Br)cc1C(=O)c1ccccc1Cl | – | ? | – | 8.2µM | – | –
C=CCn1c(O)c(C(C)=NCc2cc(OC)cc(OC)c2)c(=O)[nH]c1=O | – | 5.2µM | – | 3.3µM | ? | –
COc1cc(C2c3cc4c(cc3CC3COC(=O)C32)OCO4)cc(OC)c1O (stereo not given) | – | – | 0.16µM | ? | ? | –
C[C@H]1CC[C@@H]2[C@@H](C)[C@H]3C(C[C@H]4C5CC[C@H]6C[C@@H](O)CC[C@]6(C)C5CC[C@]34C)N2C1 (stereo not given in full) | – | · | · | · | · | ·

Screening data (PubChem)
